# Data taken from PubChem BioAssay (NCATS).
# Where “and” joins values, the source holds several entries; their conditions need not be identical. Identical values can stand only once. Values without a mark were called inactive. Results filed as inconclusive are left out. Calls of active or inactive are those of the source. Unless noted, calls follow the shape of the dose curve; as a rule, active = well fitted curve in the direction sought with a large enough effect; inconclusive = small, poorly fitted or top-dose-only effect, or another doubt; inactive = no such curve, though single readings can be large; an effect the other way counts as inactive or inconclusive.
# Assays:
# [1] = biological target: Rap guanine nucleotide exchange factor 3 (Homo sapiens) (UniProt O95398); assay: Confirmatory qHTS for agonist of cAMP-regulated guanine nucleotide exchange factor 3 (EPAC1) (AID 1645881); also: nearly all actives have a fitted effect of over 75% in size; also: potency is read from the fitted curve at half-maximal effect;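 as to activation: EPAC1 catalysed release of BODIPY-GDP from Rap1B seen as fluorescence loss; 100% = effect of cAMP agonist control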
# [2] = biological target: Rap guanine nucleotide exchange factor 4 (Homo sapiens) (UniProt Q8WZA2); assay: Confirmatory qHTS for antagonist of cAMP-regulated guanine nucleotide exchange factor 4 (EPAC2) (AID 1645885); also: % is scaled to controls: 0 for no effect and ±100 for the full control effect; nearly all actives have a fitted effect of over 25% in size
# [3] = biological target: Rap guanine nucleotide exchange factor 3 (Homo sapiens) (UniProt O95398); assay: Counterscreen qHTS for antagonist of cAMP-regulated guanine nucleotide exchange factor 3 (EPAC1) (AID 1645888);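 also: fluorescence loss as bound BODIPY-GDP is released from Rap1B; % of control where 0% means no effect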
# Procedure, shortened: (§1)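 Rap1B–BODIPY-GDP (250 nM) with 50 uM GDP; compounds pin-transferred to 9.74 nM–152 uM final (activator) or from 7.32 nM upwards (inhibitor). Fluorescence Ex/Em 480/540 nm read at 5 and 30 min, then after adding cAMP or buffer, at room temperature.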
# [4] = biological target: Rap guanine nucleotide exchange factor 3 (Homo sapiens) (UniProt O95398); assay: Counterscreen qHTS for agonist of cAMP-regulated guanine nucleotide exchange factor 3 (EPAC1) (AID 1645889); also: nearly all actives have a fitted effect of over 40% in size; also: potency is read from the fitted curve at half-maximal effect; as to activation: % of control where 0% means no effect
# Procedure, shortened: as §1
# [5] = biological target: DNA repair nuclease/redox regulator APEX1 (Homo sapiens) (UniProt P27695); assay: qHTS Validation Assay for Inhibitors of the Human Apurinic/apyrimidinic Endonuclease 1 (APE1) (AID 1705;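 also: TAMRA fluorescence gain over two minutes as APE1 cuts a quenched THF abasic duplex; % is scaled to controls: 0 for no effect and ±100 for the full control effect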)
# Procedure, shortened: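 Read-out: TAMRA fluorescence (525 nm ex, 598 nm em) from cleavage of a quenched THF abasic-site duplex, 50 nM final; activity taken as intensity change between third and first of three reads 60 s apart.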
# [6] = qHTS for differential inhibitors of proliferation of Plasmodium falciparum line 7G8 (AID 1815);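 also: potency is read from the fitted curve at half-maximal effect; parasite growth measured after three days of incubation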
# [7] = qHTS for differential inhibitors of proliferation of Plasmodium falciparum line GB4 (AID 1816); conditions: Potency: Plasmodium falciparum GB4 proliferation inhibition;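 also: potency is read from the fitted curve at half-maximal effect; parasite growth measured after 72 h incubation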
# [8] = qHTS for differential inhibitors of proliferation of Plasmodium falciparum line 3D7 (AID 1876); also: potency is read from the fitted curve at half-maximal effect
# [9] = qHTS for differential inhibitors of proliferation of Plasmodium falciparum line D10 (AID 1877);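 also: potency is read from the fitted curve at half-maximal effect; parasites grown with compound for 72 h before DNA staining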
# [10] = qHTS for differential inhibitors of proliferation of Plasmodium falciparum line Dd2 (AID 1882); conditions: Potency: Plasmodium falciparum Dd2 proliferation inhibition; also: potency is read from the fitted curve at half-maximal effect; nearly all actives have a fitted effect of over 65% in size
# Procedure, shortened: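 RBC culture, 0.3% parasitemia / 2.5% Hct final; cpd added by pin tool in DMSO; 72 h, 37 C, 5% CO2; lysis buffer + SYBR Green I, o/n RT dark; FI 485/535; norm. to artemisinin 0.29 uM and DMSO.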
# [11] = qHTS for differential inhibitors of proliferation of Plasmodium falciparum line W2 (AID 1883); conditions: Potency: Plasmodium falciparum W2 proliferation inhibition;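 also: potency is read from the fitted curve at half-maximal effect; parasites grown with compound for 72 h before lysis and staining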
# [12] = qHTS for differential inhibitors of proliferation of Plasmodium falciparum line HB3 (AID 1886); conditions: Potency: Plasmodium falciparum HB3 proliferation inhibition;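 also: potency is read from the fitted curve at half-maximal effect; parasites grown with compound for 72 h before SYBR Green readout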
# [13] = biological target: Ferritin light chain (Equus caballus) (UniProt P02791); assay: qHTS Validation Assay for Identification of Novel General Anesthetics (AID 2323); also: % is scaled to controls: 0 for no effect and ±100 for the full control effect
# Procedure, shortened: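 10 uM horse-spleen apoferritin + 1-AMA (50% saturated, PBS); cpd pin-transferred, 10 min RT. Ex 380/Em 535 nm endpoint. Activity normalized between free 1-AMA and 1-AMA/apoferritin; 4-parameter Hill fit of concentration-response.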
# [14] = biological target: ATP-dependent DNA helicase Q1 (Homo sapiens) (UniProt P46063); assay: qHTS Validation Assay for Inhibitors of RecQ-Like Dna Helicase 1 (RECQ1) (AID 2353);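 also: plate controls were DMSO vehicle for no effect and enzyme-free control for full effect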
# Procedure, shortened: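 RECQ1T1 50 nM; forked duplex (20 bp + 30-nt ss tails) 200 nM, ATP 2 mM final; pH 8.0, 2 mM MgCl2, 2.5 ug/ml poly(dI-dC); 15 min compound preincubation; discontinuous kinetic read over 2 h at RT.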
# [15] = Validation screen for inhibitors of Lassa infection (AID 463096; calls by dose curve; also: % is scaled to controls: 0 for no effect and ±100 for the full control effect)
# [16] = biological target: Transient receptor potential cation channel subfamily V member 1 (Homo sapiens) (UniProt Q8NER1); assay: HTS Assay for Compounds that Act as Enhancers of the Vanilloid Receptor 1 (AID 488979); also: 0% is about no effect
# Procedure, shortened: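 TRPV1 cells loaded with Fluo-8 calcium dye; compound added and Ca2+ signal (ex 480/em 520 nm) followed 3 min, then capsaicin at EC20 added and read 2 more min to detect enhancement.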
# [17] = biological target: Thyrotropin receptor (Homo sapiens) (UniProt P16473); assay: qHTS Assay for Antagonists of the Thyroid Stimulating Hormone Receptor (AID 488980); also: 0% is about no effect
# Procedure, shortened: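 TSHR-HEK293 cells; 70 uM RO 20-1724 PDE inhibitor; compound + EC80 TSH (4 nM final); anti-cAMP cryptate antibody/cAMP-d2 in lysis buffer, 30 min RT; HTRF 665/620 nm read.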
# [18] = biological target: Thyrotropin-releasing hormone receptor (Homo sapiens) (UniProt P34981); assay: qHTS for Small Molecule Agonists and Allosteric Enhancers of Human TRH Receptor: Validation Screen for Agonists (AID 493127;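 active = calcium activation more than 3 SD above the typical response in the agonist read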;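 also: intracellular calcium rise by fluo-8 fluorescence before TRH EC20 addition; 0% is about no effect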); conditions: TRH receptor agonist cell assay; at 2 µM; active compounds read high
# Procedure, shortened: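 Read-out: intracellular calcium release measured kinetically by FDSS (fluo-8, ex 480/em 530 nm), 1 reading/s after a 10-cycle baseline. TRHR cells, 2000/well, cultured 18 h at 33.5C, dye-loaded at room temp. Compound-evoked positive calcium signal flags agonists.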
# [19] = Cell Viability - Renal Proximal Tubule (AID 545); conditions: renal proximal tubule cells viability, at 91.7 µM (top of the series);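 also: cells exposed to compound for 40 hours; 0% = DMSO only and -100% = 100 µM tamoxifen; nearly all actives have a fitted effect of over 40% in size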
# Procedure, shortened: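 Rat kidney proximal tubule cells, freshly isolated; 1000 cells/well, 5 hr settle, compound 40 hr 37 °C. CellTiter-Glo 20 min RT, luminescence read. AC50 by standard Hill fit.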
# [20] = Cellular Toxicity (caspase-3) Renal Proximal Tubule (AID 667); conditions: renal proximal tubule cells, at 91.7 µM (top of the series);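 also: cells exposed to compound for 16 hours at 37 °C before detection; 0% = DMSO basal and 100% = 10 µM staurosporine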
# Procedure, shortened: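 Luminescent caspase 3/7 signal from peptide-aminoluciferin cleavage measures apoptosis in freshly isolated rat kidney proximal tubule cells after 16 h compound exposure. Concentration-response data are normalized to DMSO and 10 uM staurosporine, and AC50 values come from Hill equation fits.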
# Chain of Rap guanine nucleotide exchange factor 3 (Homo sapiens) (O95398 whole entry, looked up): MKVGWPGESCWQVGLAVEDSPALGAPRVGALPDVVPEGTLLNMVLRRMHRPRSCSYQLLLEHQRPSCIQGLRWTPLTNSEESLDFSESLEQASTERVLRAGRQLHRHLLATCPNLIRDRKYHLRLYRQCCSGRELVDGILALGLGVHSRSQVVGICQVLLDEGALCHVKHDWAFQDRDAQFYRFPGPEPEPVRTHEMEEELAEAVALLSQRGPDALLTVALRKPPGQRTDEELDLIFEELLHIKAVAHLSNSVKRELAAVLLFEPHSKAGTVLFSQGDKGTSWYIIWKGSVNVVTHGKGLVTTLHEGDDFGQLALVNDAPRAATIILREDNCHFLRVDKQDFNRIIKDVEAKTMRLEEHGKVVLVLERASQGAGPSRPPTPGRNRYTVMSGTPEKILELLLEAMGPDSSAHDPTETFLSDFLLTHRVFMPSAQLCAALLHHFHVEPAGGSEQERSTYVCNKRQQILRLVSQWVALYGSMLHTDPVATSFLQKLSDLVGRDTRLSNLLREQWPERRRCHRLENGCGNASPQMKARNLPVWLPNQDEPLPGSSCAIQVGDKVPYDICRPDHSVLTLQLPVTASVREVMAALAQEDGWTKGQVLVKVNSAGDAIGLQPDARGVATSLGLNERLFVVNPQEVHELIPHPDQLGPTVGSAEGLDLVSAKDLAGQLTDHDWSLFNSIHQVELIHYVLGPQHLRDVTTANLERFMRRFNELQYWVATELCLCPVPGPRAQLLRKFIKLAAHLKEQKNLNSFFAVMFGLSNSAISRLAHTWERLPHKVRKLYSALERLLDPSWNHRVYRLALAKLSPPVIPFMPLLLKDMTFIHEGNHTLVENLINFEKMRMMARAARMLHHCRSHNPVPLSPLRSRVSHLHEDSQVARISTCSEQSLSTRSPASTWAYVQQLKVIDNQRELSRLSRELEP
# Chain of Rap guanine nucleotide exchange factor 4 (Homo sapiens) (Q8WZA2 whole entry, looked up): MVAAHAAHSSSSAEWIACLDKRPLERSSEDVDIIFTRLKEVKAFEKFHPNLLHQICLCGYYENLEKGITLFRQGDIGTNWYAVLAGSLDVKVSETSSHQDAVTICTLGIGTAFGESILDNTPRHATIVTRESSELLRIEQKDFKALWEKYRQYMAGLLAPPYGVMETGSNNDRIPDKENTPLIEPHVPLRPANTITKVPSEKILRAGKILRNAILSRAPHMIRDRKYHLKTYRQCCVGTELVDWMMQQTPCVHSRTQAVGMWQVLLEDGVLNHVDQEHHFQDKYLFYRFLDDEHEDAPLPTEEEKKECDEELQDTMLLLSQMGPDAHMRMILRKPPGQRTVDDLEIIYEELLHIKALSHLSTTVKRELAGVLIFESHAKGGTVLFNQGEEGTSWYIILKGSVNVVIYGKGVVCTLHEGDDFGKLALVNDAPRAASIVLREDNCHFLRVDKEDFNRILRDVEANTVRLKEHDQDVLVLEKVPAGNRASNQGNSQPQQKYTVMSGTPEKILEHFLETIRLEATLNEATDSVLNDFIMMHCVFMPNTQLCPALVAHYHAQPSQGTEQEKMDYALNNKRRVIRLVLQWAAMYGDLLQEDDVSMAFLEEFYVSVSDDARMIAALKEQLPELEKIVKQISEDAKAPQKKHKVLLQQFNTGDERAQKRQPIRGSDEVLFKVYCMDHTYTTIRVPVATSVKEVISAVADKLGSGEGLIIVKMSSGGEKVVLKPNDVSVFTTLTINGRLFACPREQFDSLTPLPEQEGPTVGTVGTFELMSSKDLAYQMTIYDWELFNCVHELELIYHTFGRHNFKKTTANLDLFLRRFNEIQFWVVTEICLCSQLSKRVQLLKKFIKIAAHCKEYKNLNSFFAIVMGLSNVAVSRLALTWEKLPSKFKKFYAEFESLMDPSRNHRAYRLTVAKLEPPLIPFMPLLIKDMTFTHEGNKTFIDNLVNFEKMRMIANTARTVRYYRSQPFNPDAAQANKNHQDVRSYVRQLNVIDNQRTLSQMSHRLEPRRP
# Chain of Ferritin light chain (Equus caballus) (P02791 2-175 limits assumed): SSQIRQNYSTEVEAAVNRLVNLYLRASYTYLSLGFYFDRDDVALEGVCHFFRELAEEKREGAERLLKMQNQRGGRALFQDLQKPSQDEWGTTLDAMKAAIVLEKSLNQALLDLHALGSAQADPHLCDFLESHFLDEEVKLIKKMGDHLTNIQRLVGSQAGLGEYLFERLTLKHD
# Chain of DNA repair nuclease/redox regulator APEX1 (Homo sapiens) (P27695 whole entry, looked up): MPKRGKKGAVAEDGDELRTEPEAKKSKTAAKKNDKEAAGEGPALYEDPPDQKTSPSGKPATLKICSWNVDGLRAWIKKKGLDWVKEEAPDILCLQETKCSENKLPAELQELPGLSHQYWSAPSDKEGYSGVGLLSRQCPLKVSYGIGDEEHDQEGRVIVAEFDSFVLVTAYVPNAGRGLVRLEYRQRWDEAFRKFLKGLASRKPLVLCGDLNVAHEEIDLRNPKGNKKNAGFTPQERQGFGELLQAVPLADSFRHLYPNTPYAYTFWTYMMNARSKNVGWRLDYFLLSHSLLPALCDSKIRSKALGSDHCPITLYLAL
# Chain of Thyrotropin-releasing hormone receptor (Homo sapiens) (P34981 whole entry, looked up): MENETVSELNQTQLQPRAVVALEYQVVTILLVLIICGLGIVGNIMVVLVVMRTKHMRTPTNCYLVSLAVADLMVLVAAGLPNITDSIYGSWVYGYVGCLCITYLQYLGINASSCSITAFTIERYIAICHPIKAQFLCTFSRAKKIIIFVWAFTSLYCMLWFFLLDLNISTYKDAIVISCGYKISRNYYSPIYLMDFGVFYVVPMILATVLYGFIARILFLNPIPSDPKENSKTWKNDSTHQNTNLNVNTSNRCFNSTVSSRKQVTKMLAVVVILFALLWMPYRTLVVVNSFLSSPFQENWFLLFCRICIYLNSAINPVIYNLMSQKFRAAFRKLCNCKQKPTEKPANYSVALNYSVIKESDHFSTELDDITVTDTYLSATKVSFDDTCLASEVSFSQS
# Chain of ATP-dependent DNA helicase Q1 (Homo sapiens) (P46063 whole entry, looked up): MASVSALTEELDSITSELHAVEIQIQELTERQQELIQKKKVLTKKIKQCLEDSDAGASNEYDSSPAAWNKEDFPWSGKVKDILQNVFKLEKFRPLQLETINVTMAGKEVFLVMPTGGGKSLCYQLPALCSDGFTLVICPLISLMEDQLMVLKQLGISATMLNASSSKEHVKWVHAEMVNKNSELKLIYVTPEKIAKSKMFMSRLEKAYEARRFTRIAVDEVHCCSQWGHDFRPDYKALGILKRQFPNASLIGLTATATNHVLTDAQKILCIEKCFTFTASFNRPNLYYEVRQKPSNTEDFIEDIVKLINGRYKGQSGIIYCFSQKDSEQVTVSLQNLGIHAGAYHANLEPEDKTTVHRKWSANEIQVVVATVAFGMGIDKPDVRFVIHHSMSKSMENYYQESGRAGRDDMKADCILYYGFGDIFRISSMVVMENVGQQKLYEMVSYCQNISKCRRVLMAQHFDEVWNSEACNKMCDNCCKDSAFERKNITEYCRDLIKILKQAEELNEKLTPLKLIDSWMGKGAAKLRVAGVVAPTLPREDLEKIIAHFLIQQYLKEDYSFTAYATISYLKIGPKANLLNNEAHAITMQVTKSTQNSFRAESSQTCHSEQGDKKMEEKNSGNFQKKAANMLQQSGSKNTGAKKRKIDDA
# Chain of Transient receptor potential cation channel subfamily V member 1 (Homo sapiens) (Q8NER1 whole entry, looked up): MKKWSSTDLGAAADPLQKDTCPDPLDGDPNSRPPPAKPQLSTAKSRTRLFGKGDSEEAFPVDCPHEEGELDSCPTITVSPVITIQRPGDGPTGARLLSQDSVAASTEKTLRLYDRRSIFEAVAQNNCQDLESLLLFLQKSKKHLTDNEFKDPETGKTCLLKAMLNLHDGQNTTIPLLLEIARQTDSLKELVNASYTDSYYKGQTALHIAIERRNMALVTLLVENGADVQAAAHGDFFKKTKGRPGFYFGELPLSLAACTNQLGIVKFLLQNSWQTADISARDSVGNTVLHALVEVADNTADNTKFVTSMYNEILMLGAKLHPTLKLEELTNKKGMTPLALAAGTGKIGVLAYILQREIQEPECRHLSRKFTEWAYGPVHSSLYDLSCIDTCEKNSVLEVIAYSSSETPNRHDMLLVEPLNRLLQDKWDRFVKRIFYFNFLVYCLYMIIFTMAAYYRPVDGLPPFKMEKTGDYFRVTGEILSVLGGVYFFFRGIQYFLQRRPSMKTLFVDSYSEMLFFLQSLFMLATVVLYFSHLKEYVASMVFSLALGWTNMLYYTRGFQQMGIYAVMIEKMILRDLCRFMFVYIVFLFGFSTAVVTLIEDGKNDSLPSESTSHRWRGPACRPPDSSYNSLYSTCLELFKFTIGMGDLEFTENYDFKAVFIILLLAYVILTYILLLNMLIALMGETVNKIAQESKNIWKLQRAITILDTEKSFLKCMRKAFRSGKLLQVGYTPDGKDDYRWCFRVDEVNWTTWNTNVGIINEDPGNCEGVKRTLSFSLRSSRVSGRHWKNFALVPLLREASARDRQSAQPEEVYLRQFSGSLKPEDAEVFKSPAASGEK
smiles,measurement,setting,value
CC1=NCCc2c1[nH]c1cc(O)ccc21,Potency,[1],63 µM (active) and 28.1 µM (active) and 48.4 µM (active)
same,Potency,[2],inactive
same,"activity change, negative = inhibition",[3],251% [at 30.8 µM]
same,Potency,[4],12.6 µM (active)
O=C(OC1CCN(CCCl)CC1)C(c1ccccc1)c1ccccc1,Potency,[5],inactive
same,Potency,[6],7.94 µM (active)
same,Potency,[7],5.62 µM (active)
same,Potency,[8],12.6 µM (active)
same,Potency,[9],12.6 µM (active)
same,Potency,[10],7.08 µM (active)
same,Potency,[11],2.24 µM (active)
same,Potency,[12],11.2 µM (active)
same,Potency,[13],inactive
same,outcome,[14],inactive
same,Potency,[15],inactive
same,outcome,[16],inactive
same,outcome,[17],inactive
same,activation,[18],-9.25%
same,Potency,[1],inactive
same,"activity change, negative = inhibition",[2],-6.11% [at 12.7 µM]
same,"activity change, negative = inhibition",[3],-43.6% [at 30.8 µM]
same,activation,[4],-1.7% [at 30.8 µM]
CCCN1CCc2cc(O)cc3c2C1Cc1ccc(O)c(O)c1-3 (stereo not given),Potency,[5],inactive
same,Potency,[6],5.01 µM (active)
same,Potency,[7],3.16 µM (active)
same,Potency,[8],2.51 µM (active)
same,Potency,[9],3.98 µM (active)
same,Potency,[10],8.91 µM (active)
same,Potency,[11],3.55 µM (active)
same,Potency,[12],3.55 µM (active)
same,Potency,[13],inactive
same,outcome,[14],inactive
same,Potency,[15],inactive
same,outcome,[16],inactive
same,outcome,[17],inactive
same,activation,[18],0.375%
O=C(O)COc1ccc(Cl)cc1Cl,"activity change, negative = cytotoxicity",[19],-12.8%
same,"activity change, negative = cytotoxicity",[19]; primary cells of rat origin,-15.7%
same,caspase-3 activation,[20],4.86%
same,caspase-3 activation,"[20]; primary cells freshly taken from rat, solvent-only wells 0%, staurosporine 100%",3.32%
